For nine molecules, z-score and composite z-score results are on record in PubChem BioAssay.

Molecules are shown by their SMILES. Activity calls are given as the source filed them.

Assay [1] in a line: E. coli DRC41 culture turbidity changes, primary screen, E. coli filamentation inducer project, strain DRC41, OD650, 48 h (AID 1152).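 Note: E. coli MC1000 strain DRC41 lacking acrAB efflux pump and sulA.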 Particulars: E. coli DRC41 (acrAB sulA), higher = more signal, called active from +8 up or from −8 down.
Assay [2] can be described thus: small-molecule binders of probe aLefty1, primary screen, biochemical, small-molecule microarray, 635/667 nm fluorescence (AID 1153).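 Note: score merges spot fluorescence with signal-to-noise ratio from the scanned slide images.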 Particulars: higher = more signal.
Assay [3] in a line: PSAC antagonists in infected red cells, primary screen, cell-based, P. falciparum Indochina, OD700, 1 h (AID 1154). Particulars: P. falciparum Indochina infected RBC osmotic lysis, higher = more signal, called active from +8 up or from −8 down.
Assay [4] in a line: PSAC antagonists in infected red cells, primary screen, cell-based, P. falciparum Indochina, OD700, 2 h (AID 1155).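 Note: lysis reports solute entry through the parasite surface anion channel PSAC; channel blockers reduce lysis of infected cells.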 Particulars: P. falciparum Indochina infected erythrocytes, osmotic lysis OD700; higher = more signal, called active from +8 up or from −8 down.
Assay [5] can be described thus: osmotic lysis modulators in infected erythrocytes, primary screen, PSAC antagonist project, cell-based, P. falciparum Indochina, OD700, 3 h (AID 1156). The settings on record: higher = more signal, called active from +8 up or from −8 down.
Assay [6] is described as follows: PSAC antagonists in infected red cells, primary screen, cell-based, P. falciparum Indochina, OD700, 18 h (AID 1157). The settings on record: P. falciparum Indochina infected erythrocytes, osmotic lysis OD700, 18 h; higher = more signal, called active from +8 up or from −8 down.
Assay [7] can be described thus: modulators of S6 phosphorylation in cells, primary screen, cell-based, A549, cytoblot, luminescence, serum-stimulated (AID 1158).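 Note: serum-stimulated A549 lung adenocarcinoma cells; signal is phosphorylated S6 detected by cytoblot immunostaining with HRP secondary.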 Particulars: A549 phospho-S6 cytoblot, 5 h, higher = more signal.
Assay [8] deals with NADPH oxidase 2 (Homo sapiens) (UniProt P04839). Description: NOX2-dependent H2O2 signal modulators, primary screen, NOX inhibitor project, cell-based, HEK293-NOX2, PMA-stimulated, Amplex Red fluorescence (AID 1159). Note: test concentration not given here. Particulars: 45 min, higher = more signal, called active from +8 up or from −8 down.
Chain of NADPH oxidase 2 (Homo sapiens) (P04839 whole entry, looked up): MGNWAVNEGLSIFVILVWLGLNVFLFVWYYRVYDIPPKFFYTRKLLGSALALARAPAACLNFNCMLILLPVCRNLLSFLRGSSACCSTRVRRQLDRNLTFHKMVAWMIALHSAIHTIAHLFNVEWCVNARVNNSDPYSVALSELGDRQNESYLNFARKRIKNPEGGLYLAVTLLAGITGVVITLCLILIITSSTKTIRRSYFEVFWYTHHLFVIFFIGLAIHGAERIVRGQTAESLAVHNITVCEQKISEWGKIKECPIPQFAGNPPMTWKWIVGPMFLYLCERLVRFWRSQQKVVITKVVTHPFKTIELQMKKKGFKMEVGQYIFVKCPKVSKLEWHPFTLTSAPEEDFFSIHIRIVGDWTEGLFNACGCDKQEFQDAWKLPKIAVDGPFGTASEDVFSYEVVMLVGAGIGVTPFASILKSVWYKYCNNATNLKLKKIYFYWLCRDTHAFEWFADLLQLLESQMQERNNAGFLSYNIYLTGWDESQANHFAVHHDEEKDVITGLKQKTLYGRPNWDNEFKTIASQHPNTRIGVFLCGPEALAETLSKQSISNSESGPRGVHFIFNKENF
In assay [9] the target is NADPH oxidase 4 (Homo sapiens) (UniProt Q9NPH5). Description: NOX4-dependent H2O2 signal modulators, primary screen, NOX inhibitor project, cell-based, HEK293-NOX4, tetracycline-induced, Amplex Red fluorescence (AID 1160). Particulars: 45 min, higher = more signal, called active from +8 up or from −8 down.
Chain of NADPH oxidase 4 (Homo sapiens) (Q9NPH5 whole entry, looked up): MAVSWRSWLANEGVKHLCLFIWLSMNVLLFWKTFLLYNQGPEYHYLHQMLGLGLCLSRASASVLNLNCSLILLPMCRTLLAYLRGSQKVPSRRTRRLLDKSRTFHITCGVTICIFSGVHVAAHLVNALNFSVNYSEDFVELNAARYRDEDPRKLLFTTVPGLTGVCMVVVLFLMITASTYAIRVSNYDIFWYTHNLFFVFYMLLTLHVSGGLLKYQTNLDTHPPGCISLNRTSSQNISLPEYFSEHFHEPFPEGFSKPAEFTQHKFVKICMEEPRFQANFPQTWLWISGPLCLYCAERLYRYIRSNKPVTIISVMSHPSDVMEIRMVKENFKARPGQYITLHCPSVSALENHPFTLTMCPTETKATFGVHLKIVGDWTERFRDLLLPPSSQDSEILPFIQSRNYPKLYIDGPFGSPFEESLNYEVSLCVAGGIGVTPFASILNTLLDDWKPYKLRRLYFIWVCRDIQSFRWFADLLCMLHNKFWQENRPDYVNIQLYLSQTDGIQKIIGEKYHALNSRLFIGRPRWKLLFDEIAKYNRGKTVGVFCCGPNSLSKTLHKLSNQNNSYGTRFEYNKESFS
The target in assay [10] is NADPH oxidase 5 (Homo sapiens) (UniProt Q96PH1). Description: NOX5-dependent H2O2 signal modulators, primary screen, NOX inhibitor project, cell-based, HEK293-NOX5, Amplex Red fluorescence (AID 1161). The settings on record: HEK293-NOX5, ionomycin, 45 min, higher = more signal.
Chain of NADPH oxidase 5 (Homo sapiens) (Q96PH1 whole entry, looked up): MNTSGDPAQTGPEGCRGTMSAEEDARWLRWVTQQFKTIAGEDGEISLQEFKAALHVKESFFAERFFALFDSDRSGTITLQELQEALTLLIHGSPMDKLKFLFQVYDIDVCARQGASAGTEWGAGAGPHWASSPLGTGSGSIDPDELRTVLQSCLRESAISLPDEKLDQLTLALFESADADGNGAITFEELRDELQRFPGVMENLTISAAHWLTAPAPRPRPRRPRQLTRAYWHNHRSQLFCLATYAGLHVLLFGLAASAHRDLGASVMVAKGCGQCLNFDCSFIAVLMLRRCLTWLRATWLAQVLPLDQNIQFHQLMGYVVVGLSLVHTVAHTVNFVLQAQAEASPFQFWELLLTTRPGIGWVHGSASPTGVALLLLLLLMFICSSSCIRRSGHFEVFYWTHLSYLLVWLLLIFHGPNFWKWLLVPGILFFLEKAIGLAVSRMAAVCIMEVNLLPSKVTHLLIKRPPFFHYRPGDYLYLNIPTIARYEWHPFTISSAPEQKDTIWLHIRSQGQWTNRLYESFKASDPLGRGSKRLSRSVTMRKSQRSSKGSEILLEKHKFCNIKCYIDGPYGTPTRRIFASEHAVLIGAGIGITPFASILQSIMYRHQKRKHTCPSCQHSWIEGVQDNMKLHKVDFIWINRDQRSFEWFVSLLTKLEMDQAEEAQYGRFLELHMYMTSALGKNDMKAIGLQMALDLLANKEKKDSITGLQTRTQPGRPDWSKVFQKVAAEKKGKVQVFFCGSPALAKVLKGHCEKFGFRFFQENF
A short description of assay [11]: A549 cell viability effects, profiling panel, calcein-AM fluorescence, 48 h, basal (AID 1162). Note: test concentration not given here. Particulars: higher = more signal.
Assay [12] can be described thus: adipocyte viability effects, profiling panel, cell-based, 3T3-L1 adipocytes, calcein-AM fluorescence, 48 h, basal (AID 1163). Note: test concentration not given here. The settings on record: 3T3-L1 adipocytes viability, higher = more signal.
A short description of assay [13]: HepG2 cell viability effects, profiling panel, calcein-AM fluorescence, 48 h, basal (AID 1164). Note: test concentration not given here. The settings on record: higher = more signal.
Assay [14] in a line: MM1S cell viability effects, profiling panel, calcein-AM fluorescence, 48 h, basal (AID 1165).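 Note: viability of MM1S multiple myeloma cells under basal unstimulated conditions; test concentration not given here.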 Particulars: higher = more signal.
Assay [15] in a line: basal RPMI8226 viability, no added stimulus, profiling panel, cell-based, calcein-AM fluorescence, 48 h, PK04 Diversity Set (AID 1166).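 Note: cells grown under basal conditions without added stimulus; test concentration not given here.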 The settings on record: RPMI8226 myeloma viability, higher = more signal.
Assay [16] in a line: basal HepG2 mitochondrial membrane potential changes, profiling panel, cell-based, JC-1 fluorescence, 24 h, 100 nL compound (AID 1167). Note: test concentration not given here. Particulars: higher = more signal.
Assay [17] is described as follows: basal 3T3-L1 adipocyte mitochondrial potential changes, profiling panel, cell-based, JC-1 fluorescence, 3T3-L1 adipocytes, 24 h, 100 nL compound (AID 1168). Note: test concentration not given here. Particulars: JC-1 mitochondrial fluorescence, higher = more signal, called active from +8 up or from −8 down.
A short description of assay [18]: basal RPMI8226 mitochondrial membrane potential changes, profiling panel, cell-based, JC-1 fluorescence, 24 h, 100 nL compound (AID 1169). Note: test concentration not given here. Particulars: RPMI8226 myeloma, JC-1 mitochondrial potential fluorescence, higher = more signal.
A short description of assay [19]: basal MM1S mitochondrial membrane potential changes, profiling panel, cell-based, JC-1 fluorescence, 24 h, 100 nL compound (AID 1170). Note: test concentration not given here. The settings on record: higher = more signal.
Assay [20] in a line: A549 lung cancer cell viability effects, profiling panel, resazurin fluorescence, 24 h, PK04 Diversity Set (AID 1171). Note: test concentration not given here. The settings on record: higher = more signal, called active from +8 up or from −8 down. (In general: Resazurin is reduced to fluorescent resorufin, in cell work by metabolically active cells.)

Turning to `C#CCN=C(N)N`, the z-score in assay [1] was 0.0764 (inactive); in assay [3], 0.269 (inactive); in assay [4] it was 0.347 (inactive); in assay [5] it was -0.765 (inactive); in [6], -0.0065 (inactive); in assay [7], -0.871. In addition, the z-score in assay [8] was 0.059 (inactive); in [9], 0.217 (inactive); in assay [10], -0.0927; in assay [11], -0.268; in assay [12], -0.677; in [13], 0.527. The z-score in assay [14] is 0.67; in [15], 0.381; in [16] it was -0.794; in [17], 0.268 (inactive); in assay [18], -0.574; in assay [19] it was -0.922. Moreover, the z-score in assay [20] was 0.0116 (inactive). Moreover, the composite z-score in assay [2] was -0.214.
`COC(=O)[C@@]1(Cc2ccc(F)cc2)[C@H]2c3cc(C(=O)N(C)C)n(CCN4CCOCC4)c3C[C@H]2CN1C(=O)c1ccccc1`: the z-score was -1.43 (inactive) in assay [1]; -0.64 (inactive) in assay [3]; -0.738 (inactive) in [4]; 0.922 (inactive) in assay [5]; -1.9 (inactive) in assay [6]; 0.537 in assay [7]. The z-score was 0.482 (inactive) in assay [8]; 0.523 (inactive) in assay [9]; -0.757 in assay [10]; -1.27 in assay [11]; 0.234 in assay [12]; -0.796 in assay [13]. The z-score was -1.05 in assay [14]; -0.995 in assay [15]; -0.738 in assay [16]; -0.318 (inactive) in [17]; -0.245 in assay [18]; -0.28 in assay [19]. Moreover, the z-score in [20] is 0.389 (inactive). In assay [2], this molecule returned a composite z-score of 0.865.
`C=CCNC(=O)[C@H]1[C@@H]2C(=O)O[C@@H](c3ccccc3)[C@@H](c3ccccc3)N2[C@@H](c2ccccc2OCCO)[C@]12C(=O)N(C(=O)OCCOC)c1ccccc12`: the z-score is -0.557 (inactive) in assay [1]; 2.31 (inactive) in assay [3]; 1.1 (inactive) in assay [4]; -0.337 (inactive) in assay [5]; 0.973 (inactive) in assay [6]; 0.015 in [7]. Also, the z-score is 1.14 (inactive) in assay [8]; 0.676 (inactive) in assay [9]; 0.348 in assay [10]; -1.25 in assay [11]; -0.575 in [12]; -1.3 in assay [13]. Moreover, the z-score in assay [14] was -3.05; in assay [15], -3.82; in assay [16], 0.387; in assay [17] it was -0.49 (inactive); in assay [18], -0.919; in assay [19], -1.19. For the same molecule, the z-score in assay [20] is -1.04 (inactive). In assay [2], this molecule gave a composite z-score of 0.162.
Consider `CC(C)=CCN(C(=O)C#Cc1ccccc1)[C@H](CO)c1ccccc1`, for which the z-score in assay [1] is -4.56 (inactive); in [3], 16.8 (active); in [4], 3.67 (inactive); in assay [5], -2.25 (inactive); in assay [6], 0.402 (inactive); in [7], 0.21. Further, the z-score in assay [8] is 2.15 (inactive); in assay [9] it was -1 (inactive); in assay [10] it was -3.76; in assay [11], -3.88; in assay [12], -0.522; in [13], -5.06. Moreover, the z-score was -3.2 in assay [14]; -4.1 in [15]; -3.07 in assay [16]; 0.983 (inactive) in assay [17]; -1.24 in assay [18]; -2.54 in assay [19]. The z-score in [20] is -2.45 (inactive). Also, in assay [2], the composite z-score is -0.0876.
In the case of `CC(C)CNC(=O)[C@@H]1c2ccccc2C(=O)N(Cc2ccccc2Cl)[C@H]1c1ccc(CO)cc1`, the z-score in assay [1] is 0.244 (inactive); in assay [3], 2.54 (inactive); in assay [4] it was 0.526 (inactive); in [5], 0.531 (inactive); in assay [6] it was 0.181 (inactive); in assay [7] it was 0.279. Moreover, the z-score in assay [8] was -0.451 (inactive); in assay [9], 0.16 (inactive); in assay [10] it was -1.75; in assay [11], -0.103; in assay [12], 0.187; in assay [13] it was -0.228. In addition, the z-score in [14] was -0.242; in [15], -0.183; in assay [16], 1.01; in [17], -0.0284 (inactive); in [18] it was 0.13; in assay [19] it was 0.438. For the same molecule, the z-score in [20] was 0.914 (inactive). The composite z-score in [2] is -0.133.
Regarding `CC(=O)NCCCC[C@@H]1NC(=O)[C@H]2C[C@@H](C(=O)NCCCCCC[N+](C)(C)C)[C@@H](c3ccc(O)cc3)N2C1=O`, the z-score in [1] was 0.371 (inactive); in [3], 1.94 (inactive); in assay [4], 0.369 (inactive); in [5] it was 0.469 (inactive); in assay [6], 0.0802 (inactive); in assay [7], -0.054. Moreover, the z-score in [8] was 0.834 (inactive); in assay [9] it was 0.288 (inactive); in assay [10] it was -0.454; in assay [11], -0.74; in [12] it was 0.234; in assay [13] it was -1.22. Also, the z-score is -0.0244 in assay [14]; 0.512 in [15]; -0.896 in assay [16]; 0.217 (inactive) in assay [17]; 0.0883 in assay [18]; -0.251 in assay [19]. In addition, in [20], the z-score is 0.615 (inactive). Moreover, in assay [2], the composite z-score is 0.0262.
As for `[N-]=[N+]=NCc1ccccc1[C@@H]1OC(c2ccc(OCCCO)cc2)=N[C@]1(Cc1ccccc1)C(=O)NCc1ccccc1`, the z-score in assay [1] is 0.251 (inactive); in assay [3], 18.4 (active); in assay [4], 4.26 (inactive); in assay [5], 1.52 (inactive); in [6], 0.983 (inactive); in assay [7] it was 0.0369. Besides, the z-score in assay [8] is -3.27 (inactive); in assay [9], 1.15 (inactive); in [10], 0.85; in assay [11], 0.53; in assay [12], 0.592; in assay [13], 0.293. Besides, the z-score in assay [14] was -0.856; in assay [15], -0.0369; in assay [16] it was 0.152; in assay [17], 0.594 (inactive); in assay [18], -0.994; in assay [19], -0.921. The z-score in assay [20] was 0.267 (inactive). The composite z-score in assay [2] was 0.219.
As for `COc1ccc(C#Cc2ccc3c(c2)[C@]2(C(=O)N3)[C@H](C(=O)Nc3nc4ccccc4s3)[C@H]3C(=O)O[C@H](c4ccccc4)[C@H](c4ccccc4)N3[C@@H]2c2ccc(OCCO)cc2)cc1`, the z-score was -0.368 (inactive) in [1]; 2.85 (inactive) in assay [3]; 1.41 (inactive) in assay [4]; -0.521 (inactive) in assay [5]; 0.81 (inactive) in assay [6]; 0.13 in assay [7]. Moreover, the z-score is 0.578 (inactive) in assay [8]; 0.0813 (inactive) in [9]; -1.04 in [10]; -0.255 in [11]; 0.183 in assay [12]; 0.044 in assay [13]. Moreover, the z-score in assay [14] is -2.63; in [15], -0.988; in [16], -3.48; in [17], -1.95 (inactive); in assay [18] it was -1.21; in assay [19], -2.1. Besides, the z-score in assay [20] was 0.135 (inactive). Also, the composite z-score in [2] was -0.0186.
As to `COC(=O)[C@@]1(Cc2ccc(F)cc2)[C@H]2c3cc(C(=O)N4CCCC4)n(CCO)c3C[C@H]2CN1C(=O)c1ccccc1`, the z-score was -1.56 (inactive) in [1]; 2.59 (inactive) in assay [3]; 0.279 (inactive) in assay [4]; 1.48 (inactive) in [5]; 0.716 (inactive) in assay [6]; 0.871 in assay [7]. The z-score in [8] is 0.54 (inactive); in [9], 2 (inactive); in assay [10], 0.15; in assay [11], 0.448; in assay [12], -0.35; in assay [13], -0.885. Further, the z-score in assay [14] is 0.309; in assay [15], -0.929; in [16] it was 1.04; in assay [17] it was 0.379 (inactive); in assay [18], -0.249; in assay [19] it was -0.996. For the same molecule, the z-score in assay [20] is 0.11 (inactive). In assay [2], the composite z-score is -0.193.
